# ± gives the standard deviation of the averaged measurements. The full ranking holds about 25,000 sequences; the median of “ln(normalized median fluorescence intensity)” is about 8.9, and the highest 2% start at about 10. Many of the other results were omitted from the sample, so the highest values are more common in it than they were.
# Test system: PfAP2-LT AP2 domain (GST-tagged)
# Experiment: gcPBM binding intensity (ln(normalized median fluorescence intensity)); higher = stronger DNA binding
# Procedure, shortened: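 Binding intensity is defined as the maximum Masliner-normalised natural-log median intensity across replicate spots for either probe orientation. It was measured on an Agilent 4 × 180k array of primer-extended double-stranded 36-bp intergenic genomic probes and negative controls, to which GST-tagged P. falciparum DNA-binding domains made in E. coli were applied for 1 h in 1× PBS with 1% milk, 0.2 mg/ml BSA, 0.5% salmon testes DNA and 0.03% Triton X-100. Detection was by Alexa488 anti-GST antibody and scanning at 488 nm.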
row,Sequence,gcPBM binding intensity (ln)
1,TAATATACATAATAATGTACATATTTTCATATATAC [XGTACX_site6913],8.74 ± 0.35
2,TACACAAAAATAAACACACACACATATAAATAAATA [CACACA_site6599],9.76 ± 0.3
3,TAAAAATATAAAACATGTACATATATGCATATATTT [XGTACX_site8093],8.86 ± 0.48
4,CTTTATATATATTGCGTGCACATTTTTTTTTTTTTT,8.99 ± 0.53
5,ATAAAACCAACATAGAGTACAGATCGACTATGTTTC [XGTACX_site4329],9.05 ± 0.47
6,ATAATATGAAATATAACACACATATATAAAAACATT [CACACA_site866],9.11 ± 0.33
7,AAACATATATTAAGCACACACAAACAAAAAAACAAA [CACACA_site2549],9.59 ± 0.61
8,TATATATACAGACACATACACACAAATAAAAAAACA [CACACA_site3413],9.39 ± 0.35
9,TATGCACGCGAACACACACACACAACTAAAAAATAA [CACACA_site7251],9.79 ± 0.37
10,ATGAATAAAAAAGGTGGTACATATATATATATATAT [XGTACX_site7893],9.82 ± 0.11
11,TATATACGCATTTTTATACACACTTGTTTTATAAAA [CACACA_site727],8.79 ± 0.35
12,AAAAAAAAAAAAAACACACACACACGCATACACATA [CACACA_site7364],10.2
13,TTAATATTATGTTAAAGTACTTTATATATATATAAT [XGTACX_site2646],8.57 ± 0.3
14,TTAAAAAATCACAACACACACACACCCAAAAAAAAA [CACACA_site1445],9.77 ± 0.26
15,AAAAATTTGGCATACACACACACACCCACACCCACA [CACACA_site587],10.03 ± 0.042
16,TACTTCATTCATTTTACACACATATAAACCCTTTTA [CACACA_site3229],9.15 ± 0.47
17,CAAGCACACGGACACACACACACACGCGCACGCACA [CACACA_site6307],10.3 ± 0.28
18,TTTCTTAAATATATTGAGGAATAAAAAGAAGAAAAG [GTGCAC_negctrl_site281],8.33 ± 0.4
19,TTTTTTTTTGAAAAAAGTACTTAATTTTTAAGAAGA [XGTACX_site3591],7.83 ± 0.3
20,GAACCTTTAAAATACACACCCAAATCCTTTGAAATA [CACACA_site3630],8.88 ± 0.42
21,CTAAAATACAGACACACACACACATATATATATATA [CACACA_site4150],10.07 ± 0.021
22,ATAATATGAAAACACACACACACACCCAAAAAAAAA [CACACA_site2011],10.1 ± 0.15
23,ATAATTAGGGTGTATTTCATTTCATTTCATTTTATT [CACACA_negctrl_site1418],9.04 ± 0.4

row,Sequence,gcPBM binding intensity (ln)
1,ATTTAATTTTCCAAATGTACTTATATTTTTATGAAA [XGTACX_site6144],8.27 ± 0.4
2,ATAAGATTATACAATTGTACGTTGTTCAAGATAAGG [XGTACX_site191],8.8 ± 0.42
3,AAAAAAAAAAAAAAAACACACATAAAAATATAATAA [CACACA_site3855],8.74 ± 0.63
4,TATAGATACCTATACACACACACACGGACATATATA [CACACA_site7585],10 ± 0.25
5,GGAATAACCGGACACACACACACATATATATATATA [CACACA_site5874],10.39 ± 0.057
6,TTTGTTTTTAATTTCGCACACACCTTGTGGAAAAAA [CACACA_site577],8.98 ± 0.3
7,TAAAAAGGAAAACACACACACACATATATATATATA [CACACA_site3588],10.2 ± 0.26
8,TATACATACAGACCCACACACAAAAAAAAAAAAAAA [CACACA_site6536],9.35 ± 0.5
9,TTAAAAAATCACAACACACACACACGCAAAAAAAAA [CACACA_site6793],10.1 ± 0.21
10,TTAACTATAATAAAATGTACATATGTAACATATATA [XGTACX_site7790],8.66 ± 0.4
11,TTTTCCTTTACATAATGTACACAAAAAAAAAAAAAA [XGTACX_site716],8.21 ± 0.35
12,TACATATTTTATAACTGTACTTTTTTATTATCCAAT [XGTACX_site5396],8.71 ± 0.47
13,TTTGTCATTTTATTATGTACTCAGCATATAGGGGGG [XGTACX_site505],10.3 ± 0.33
14,TATATTATAAATTAATGTACGTAATTTTTTTTTTTT [XGTACX_site2500],8.38 ± 0.48
15,AAAAAAAAAAAAAACATACACACAAATATATACATA [CACACA_site4010],9.05 ± 0.45
16,GAATAATCCAAACACACACACACACCCGAATAAATA [CACACA_site482],10.3 ± 0.45
17,TATAAGTGCCGTTATACACACGTTATATAAATATTA [CACACA_site4401],8.81 ± 0.4
18,ATTTTAGAATAAATTTTTTACATTAAAAAACTATTT [CACACA_negctrl_site1414],8.21 ± 0.54
19,TAAATTATCTTTTTATGTACTTATTTTTATTATTTT [XGTACX_site3158],8.73 ± 0.55
20,TATTTTTTTAATAACTGTACTTTTTTGTCAAATGGA [XGTACX_site4179],8.32 ± 0.49
21,AAATTATAATTAGGAACACACATATATATATATATA [CACACA_site3098],9.78 ± 0.29
22,TTACACAAGGATAAAAACATATGTATGATTATATAT [CACACA_negctrl_site654],8.89 ± 0.47
23,TGCAACAAAATAAACACACACACACTAACACAAAAA [CACACA_site7567],9.98 ± 0.33
